Activity calls are given as the source filed them.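 Rule for the calls: active = z-score of at least 1.8 in each of two replicates, scored against plate mean and spread of sample wells; inactive = the rest.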

The nature of this assay: viability rescue of complex I mutant cybrids, primary screen, cell-based, galactose medium, ATP luminescence (AID 1645843).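 Note: positive z means more ATP and so rescue of galactose-driven cybrid death.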 The note with it: complex I mutant cybrid cells, 72 h, active compounds read high.
As to `CN1CCCC1CCNC(=O)c1cc(-c2ccccc2)cc(S(=O)(=O)N2CCSCC2)c1` (stereo not given), the z-score is 0.505 (inactive).

Regarding `CCOC(=O)N1CCC(NC2CCc3c(c(C(=O)N(C)C)nn3Cc3ccccc3)C2)CC1` (stereo not given), the z-score is -0.835 (inactive).

As to `COC(=O)CN1C(=O)N(CCc2ccccc2)C2(CCN(Cc3ccc4c(c3)OCCO4)CC2)C1=O`, the z-score was 1.24 (inactive).

In the case of `C[C@@H](NC(=O)N[C@H]1C[C@H]2C(=O)N[C@H](Cc3ccc(O)cc3)C(=O)N2C1)c1ccccc1`, the z-score is 0.6 (inactive).

In the case of `COC(=O)c1c(NC(=O)C2CCC2)c2cc(NC3CCSCC3)cnc2n1CCc1ccccn1`, the z-score was 1.1 (inactive).

Consider `CCOC(=O)c1nn(CCc2ccccc2)c2c1CN(C(=O)CCc1nc3ccccc3s1)CC2`, for which the z-score is 0.345 (inactive).

Regarding `CN1CC(=O)N2CCN(C(=O)NCc3ccccc3)C[C@@H]2C1=O`, the z-score was -0.795 (inactive).

For the compound `Cc1ccn2cc(C(=O)N3CCc4c(cc(-c5ccc(OC(F)(F)F)cc5)c(=O)n4C)C3)nc2c1`, the z-score is 1.4 (inactive).

Turning to `CC1=C(CCN2CCC3(CC2)C(=O)N(C(C)C)C(=O)N3C)C(C)(C)CCC1`, the z-score was 1.89 (inactive).

As to `CCn1nc(C(=O)N2CCCC2)c2c1CCC(NCCC1=CCCCC1)C2` (stereo not given), the z-score was -1.23 (inactive).

Consider `COCCN1C(=O)N(C(C)C)C(=O)C12CCN(Cc1c(F)cccc1Cl)CC2`, for which the z-score was 2.07 (inactive).

Turning to `COc1ccc(C(=O)N2CCN3C(=O)[C@H](COCc4ccccc4)NC(=O)[C@H]3C2)cc1`, the z-score was -0.43 (inactive).

For the compound `O=C1N[C@@H](Cc2ccccc2)C(=O)N2CCN(C(=O)c3cccs3)C[C@H]12`, the z-score was -1.15 (inactive).

On to `COC(=O)c1c(NC(=O)c2cccnc2)c2cc(NCc3ccc4c(c3)CCO4)cnc2n1CC(C)C`, for which the z-score was -1.61 (inactive).

As to `CC(C)/C=C/CNc1cc(C(=O)NCc2cn3ccccc3n2)cc(S(=O)(=O)NC(C)C)c1`, the z-score was -1.65 (inactive).

As for `CC(C)Cn1nc(C(=O)N2CCOCC2)c2c1CCC(NCc1ccc(F)cc1)C2` (stereo not given), the z-score is 0.625 (inactive).

For the compound `Cc1csc(-c2cc(C(=O)N(C)C3CCN(C)CC3)cc(S(=O)(=O)N3CCOCC3)c2)c1`, the z-score was 0.47 (inactive).

With `COc1cc(CN2CCc3c(cc(-c4cccc(F)c4)c(=O)n3CCn3ccc(C)n3)C2)ccc1O`, the z-score was -0.15 (inactive).

For `CCCCNC(=O)[C@@H]1C[C@H](CN2CCOCC2)CN(CCc2ccccc2)C1`, the z-score was -0.965 (inactive).

`CC(C)=CCNc1cc(C(=O)NCc2cn3ccccc3n2)cc(S(=O)(=O)NC(C)C)c1`: the z-score is -0.5 (inactive).

In the case of `O=C(Nc1ccccc1Cl)N[C@H]1C[C@H]2C(=O)N[C@H](Cc3ccc(O)cc3)C(=O)N2C1`, the z-score is -0.455 (inactive).

Consider `COC(=O)c1c(NC(=O)C2CCOC2)c2cc(NC(C)CO)cnc2n1CCCc1ccccc1` (stereo not given), for which the z-score was -0.185 (inactive).

`COC(=O)c1c(NC(C)=O)c2cc(NC3CCOCC3)cnc2n1CCc1ccc(OC)cc1`: the z-score was 0.445 (inactive).

As for `Cc1ccc(C(=O)N[C@H]2C[C@H]3C(=O)N[C@@H](Cc4ccc(O)cc4)C(=O)N3C2)cc1F`, the z-score was 0.075 (inactive).

As for `CC(C)N1CC(OCc2ccc(F)cc2)CN(C(=O)c2ccc(C#CC(C)(C)O)o2)CC1=O` (stereo not given), the z-score was 0.06 (inactive).

In the case of `O=C1N[C@@H](Cc2c[nH]c3ccccc23)C(=O)N2C[C@@H](NCc3ccccc3Cl)C[C@@H]12`, the z-score is -0.945 (inactive).

`O=C(NCCn1ccnc1)c1cc(NCC2CC=CCC2)cc(S(=O)(=O)N2CCCC2)c1` (stereo not given): the z-score was -0.94 (inactive).

Regarding `CCc1nc(Cn2c3c(cc(-c4ccccc4C)c2=O)CN(Cc2ccc(O)c(Cl)c2)CC3)no1`, the z-score is 0.44 (inactive).

Regarding `CCCCNC(=O)[C@@H]1C[C@H](CN2CCOCC2)CN(Cc2ccc(O)cc2)C1`, the z-score was 0.115 (inactive).

For `O=C1N[C@H](CO)C(=O)N2CCN(C(=O)c3ccc(F)cc3)C[C@H]12`, the z-score was -0.325 (inactive).

In the case of `CN(Cc1nc(-c2ccccc2)cs1)C1CCc2c(c(C(=O)N3CCSCC3)nn2C)C1` (stereo not given), the z-score was 0.7 (inactive).

As to `COc1cc(/C=C/CN2CC(=O)N(C(C)C)CC(OCc3noc(C)n3)C2)ccc1O` (stereo not given), the z-score is -1.32 (inactive).

Take `CCC(C)C(=O)Nc1c(C(=O)OC)n(CC2CCCO2)c2ncc(NC3CCSC3)cc12` (stereo not given): the z-score was -0.775 (inactive).

Consider `CN1C(=O)N(Cc2ccccc2)C2(CCN(Cc3nc4ccccc4n3C)CC2)C1=O`, for which the z-score was -0.11 (inactive).

For `Cc1ccc(-c2cc(C(=O)N3CCC[C@H]3CO)cc(S(=O)(=O)N3CCOCC3)c2)s1`, the z-score was -0.415 (inactive).

The values are drawn from PubChem BioAssay.
